Screens deposited in PubChem by The Scripps Research Institute Molecular Screening Center.
This is a sample that favours compounds with a hit; in the whole collection about 1.8% have one here.
GSTO1 inh = GSTO1 inhibition, counter-screen for RBBP9 inhibitors; recombinant GSTO1, activity-based probe fluorescence polarization; AID 1974; hit rate 1.1% among 300,000; inhibition, % at 5.96 µM;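 active = inhibition above the campaign mean inhibition plus 3 SD, cut at about 35% in these data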;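 note: 0% = GSTO1-1 with DMSO and 100% = wells lacking GSTO1-1 enzyme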
PME-1 inh = PME-1 (human) inhibition | Q9Y570 | recombinant PME-1, FP-Rh probe fluorescence polarization | inhibition, % at 5.9 µM | hit rate 0.53% among 320,000 | AID 2130;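 active = inhibition above the campaign mean of all compounds plus 3 SD, cut at about 26% in these data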;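 note: competitive labeling of PME-1 active site by serine hydrolase directed probe; 0% = PME-1 with DMSO and 100% = wells lacking PME-1 enzyme; inhibitors block probe labeling so polarization falls and inhibition rises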
Target sequence (Q9Y570 whole entry, looked up): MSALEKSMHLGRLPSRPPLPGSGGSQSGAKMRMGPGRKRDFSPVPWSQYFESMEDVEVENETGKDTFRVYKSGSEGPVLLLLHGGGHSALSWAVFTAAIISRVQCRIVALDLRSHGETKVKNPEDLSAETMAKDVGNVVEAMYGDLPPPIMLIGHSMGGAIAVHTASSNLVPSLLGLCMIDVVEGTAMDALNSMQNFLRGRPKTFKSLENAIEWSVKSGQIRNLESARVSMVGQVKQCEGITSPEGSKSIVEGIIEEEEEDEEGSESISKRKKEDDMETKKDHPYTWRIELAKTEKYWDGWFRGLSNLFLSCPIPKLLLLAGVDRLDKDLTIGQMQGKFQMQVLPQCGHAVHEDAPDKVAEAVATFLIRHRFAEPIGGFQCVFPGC
LYPLA1 inh = counter-screen for PME1 inhibitors: inhibitors of human LYPLA1; recombinant LYPLA1, FP-Rh probe fluorescence polarization; inhibition, % at 5.9 µM; hit rate 0.16% among 320,000; AID 2174;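 active = inhibition above the mean of all tested compounds plus 3 SD, set per campaign, cut at about 14% in these data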;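 note: inhibitors block serine hydrolase probe labeling of LYPLA1 so polarization falls; 0% = enzyme with DMSO and 100% = wells lacking LYPLA1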
Target sequence (O75608 whole entry, looked up): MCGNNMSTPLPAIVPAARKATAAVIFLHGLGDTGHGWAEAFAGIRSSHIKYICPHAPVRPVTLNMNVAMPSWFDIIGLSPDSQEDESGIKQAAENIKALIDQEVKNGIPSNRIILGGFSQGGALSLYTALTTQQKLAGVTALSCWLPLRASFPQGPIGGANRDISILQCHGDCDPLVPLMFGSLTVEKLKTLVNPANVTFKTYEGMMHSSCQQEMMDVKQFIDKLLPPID
LYPLA2 counter = blocks human lysophospholipase 2, a PME1 counter-screen; O95372; recombinant LYPLA2, FP-Rh probe fluorescence polarization; inhibition, % at 5.9 µM; hit rate 0.38% among 320,000; AID 2177;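 active = inhibition above the screen-wide mean plus 3 SD, limit set per campaign, cut at about 26% in these data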;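 note: 0% = LYPLA2 with DMSO and 100% = wells lacking LYPLA2 enzyme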
Fam108B counter = Fam108B inhibition, counter-screen for RBBP9 inhibitors; recombinant Fam108B, FP-Rh probe fluorescence polarization; inhibition, % at 9.51 µM; hit rate 0.33% among 300,000; AID 1947;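 active = inhibition above the screen mean inhibition plus 3 SD, computed separately per campaign, cut at about 18% in these data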;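 note: inhibitors lower polarization as less probe binds the enzyme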
PAD4 inh = PAD4 (human) enzyme inhibition. recombinant PAD4, RCA probe fluorescence polarization. inhibition, % at 6.36 µM. hit rate 0.41% among 330,000;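 active = percent inhibition above a cutoff equal to the mean of all tested compounds plus 3 SD, cut at about 15% in these data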;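 note: 0% = PAD4 with RCA probe and DMSO and 100% = probe without PAD4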
LYPLA2 conf = counter-screen for PME1 inhibitors: confirmation of human LYPLA2 inhibitors; hit rate 72% among 1,100; inhibition, % at 5.9 µM; recombinant LYPLA2, FP-Rh probe fluorescence polarization; shares compounds with LYPLA2 counter;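 active = mean inhibition across replicates above the hit cutoff set in the primary screen, cut at about 26% in these data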;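 note: blocked labeling of the enzyme by serine hydrolase FP-Rh probe lowers polarization; 0% = enzyme with DMSO and 100% = wells lacking LYPLA2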
LYPLA2 gel ABPP = inhibitors of human LYPLA2; shares compounds with LYPLA2 counter; rhLYPLA2 in mouse brain proteome, gel ABPP FP-Rh; inhibition, % at 20 µM; hit rate 30% among 150; AID 652029;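 active = inhibition of LYPLA2 enzyme probe labeling above about 50%, limit read from the data; inactive = inhibition below that limit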;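 note: loss of FP-Rh probe labeling of the LYPLA2 gel band measured as band density; 0% = DMSO only control band and 100% = blank gel background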
An asterisk follows results filed as active.

For O=C(Cc1ccc([N+](=O)[O-])cc1)N1CCN(c2ccc([N+](=O)[O-])cc2)CC1 the results were GSTO1 inh 0, PME-1 inh 8, LYPLA1 inh 6, LYPLA2 counter 69*, Fam108B counter 1, PAD4 inh -4, LYPLA2 conf 69* and LYPLA2 gel ABPP 70*.
For O=C1NC(c2ccc(Cl)cc2)=COc2ccccc21 the results were GSTO1 inh -14, PME-1 inh 8, LYPLA1 inh 2, LYPLA2 counter 36*, Fam108B counter 0, PAD4 inh -2 and LYPLA2 conf 30*.
Screening COC(=O)CCC(=O)OC1(C)C(=O)C=C2C=C(C3CC3)N(c3ccc(CO)cc3)C=C2C1=O (stereo not drawn) returned GSTO1 inh 21, PME-1 inh 1, LYPLA1 inh 0, LYPLA2 counter 1, Fam108B counter 1 and PAD4 inh -5.
For Cc1cc(NC(=O)CCN2CCN(C)CC2)ccc1Br the results were GSTO1 inh 3, PME-1 inh -1, LYPLA1 inh -3, LYPLA2 counter -1, Fam108B counter 1 and PAD4 inh 3.
`COc1ccc(C(=O)ON=C2CCCc3nonc32)cc1` gave LYPLA2 gel ABPP 6.
COc1cc(/C=C(/C#N)c2ccc(F)cc2)ccc1Oc1ccc([N+](=O)[O-])cn1 was read as GSTO1 inh -7, PME-1 inh -6, LYPLA1 inh -3, LYPLA2 counter 47*, Fam108B counter 0, PAD4 inh -4, LYPLA2 conf 51* and LYPLA2 gel ABPP 19.
C=CCNC(=O)C1CCN(c2ccc(S(=O)(=O)N3CCOCC3)cc2[N+](=O)[O-])CC1 was read as GSTO1 inh 6, PME-1 inh -2, LYPLA1 inh -1, LYPLA2 counter 10, Fam108B counter 3 and PAD4 inh 3.
Screening O=C(Nc1ccc(N2CCN(C(=O)c3ccc(Cl)cc3)CC2)cc1)c1cccs1 returned GSTO1 inh 4, PME-1 inh 5, LYPLA1 inh -1, LYPLA2 counter 29*, Fam108B counter 0, PAD4 inh 0 and LYPLA2 conf 27*.
CCOC(=O)N1CCN(S(=O)(=O)c2ccc(F)c(C(=O)Nc3cccc(Cl)c3C)c2)CC1 was read as GSTO1 inh -4, PME-1 inh 6, LYPLA1 inh 2, LYPLA2 counter 40*, Fam108B counter -3, PAD4 inh 2 and LYPLA2 conf 41*.
COc1ccc(-c2noc(CCC(=O)N3CCN(c4cccc(C(F)(F)F)c4)CC3)n2)cc1 was read as GSTO1 inh -8, PME-1 inh 1, LYPLA1 inh 5, LYPLA2 counter 69*, Fam108B counter 1, PAD4 inh -4, LYPLA2 conf 67* and LYPLA2 gel ABPP 70*.
For Oc1ccc2ccccc2c1/C=N/Nc1ccccc1 the results were GSTO1 inh 32, PME-1 inh 2, LYPLA1 inh 5, LYPLA2 counter 7, Fam108B counter 9 and PAD4 inh 11.
For CN(Cc1nc(-c2ccncc2)no1)S(=O)(=O)c1ccc(Br)cc1 the results were GSTO1 inh 0, PME-1 inh 9, LYPLA1 inh 5, LYPLA2 counter 37*, Fam108B counter -2, PAD4 inh 4 and LYPLA2 conf 36*.
For C[C@@H]1O[C@@H](Oc2c(-c3ccc(O)c(O)c3)oc3cc(O)cc(O)c3c2=O)[C@H](O)[C@H](O)[C@H]1O the results were PAD4 inh 3.
O=C(c1ccc(Cn2c(=O)[nH]c3ccccc3c2=O)cc1)N1CCN(c2ccccn2)CC1 was read as GSTO1 inh 0, PME-1 inh 5, LYPLA1 inh 2, LYPLA2 counter 6, Fam108B counter 3 and PAD4 inh -4.
Screening CC(C(=O)Nc1cccnc1)n1cc([N+](=O)[O-])cn1 (stereo not drawn) returned GSTO1 inh 1, PME-1 inh 7, LYPLA1 inh 6, LYPLA2 counter 0, Fam108B counter -2 and PAD4 inh 1.
Screening CCc1ccc(C(=O)N2CCC(c3nc4ccccc4s3)CC2)cc1 returned GSTO1 inh -1, PME-1 inh 2, LYPLA1 inh 0, LYPLA2 counter 49*, Fam108B counter -1, PAD4 inh -1 and LYPLA2 conf 39*.
`O=[N+]([O-])c1ccc(Oc2cccc(F)c2)c2ccncc12` gave GSTO1 inh 12, PME-1 inh 5, LYPLA1 inh 6, LYPLA2 counter 43*, Fam108B counter -1, PAD4 inh -10 and LYPLA2 conf 44*.
For COc1ccccc1CNC(=O)CCNS(=O)(=O)c1ccc2c(c1)oc(=O)n2C the results were GSTO1 inh 4, PME-1 inh 9, LYPLA1 inh 1, LYPLA2 counter 3, Fam108B counter -1 and PAD4 inh -1.
Screening Cc1cc(C)cc(OCC(O)CN2CCC(CN3C(=O)c4cccc5cccc(c45)C3=O)CC2)c1 (stereo not drawn) returned GSTO1 inh -3, PME-1 inh -1, LYPLA1 inh 9, LYPLA2 counter 46*, Fam108B counter -2, PAD4 inh -2 and LYPLA2 conf 49*.
Screening Cc1ccc(C(=O)CC(=O)c2ccccc2)cc1 returned GSTO1 inh 1, PME-1 inh -5, LYPLA1 inh -2, LYPLA2 counter -6, Fam108B counter -6 and PAD4 inh -1.
`CCCCCn1c(SCC(=O)OCC)nc2cc(C(=O)NCc3ccco3)ccc2c1=O` gave GSTO1 inh 4, PME-1 inh 0, LYPLA1 inh -8, LYPLA2 counter 34*, Fam108B counter 1, PAD4 inh -2 and LYPLA2 conf -4.
CC(=O)c1c(C)n(CCc2ccc(Cl)cc2)c2ccc(O)cc12 was read as GSTO1 inh 5, PME-1 inh -3, LYPLA1 inh -2, LYPLA2 counter -3, Fam108B counter 4 and PAD4 inh -2.
`C/C(CCC(C)C)=N\NC(=S)Nc1cc(S(=O)(=O)N2CCOCC2)ccc1N1CCOCC1` gave GSTO1 inh -9, PME-1 inh 5, LYPLA1 inh 6, LYPLA2 counter 28*, Fam108B counter 4, PAD4 inh -2 and LYPLA2 conf 62*.
O=C(Nc1ccc(N2CCOCC2)cc1)c1ccc(COc2ccccc2)cc1 was read as GSTO1 inh -1, PME-1 inh -9, LYPLA1 inh -3, LYPLA2 counter -6, Fam108B counter 0 and PAD4 inh 0.
For O=C(CCc1nc2ccccc2c(=O)[nH]1)Nc1cccc(S(=O)(=O)N2CCCCC2)c1 the results were GSTO1 inh 3, PME-1 inh 23, LYPLA1 inh 2, LYPLA2 counter 3, Fam108B counter -4 and PAD4 inh -3.
